Measurements: PubChem BioAssay (NCI)
About 79,000 compounds went through this panel and 15% of them were active in at least one assay; those are over-represented in the sample as a whole. Unmarked numbers belong to inactive results. Calls of active or inactive are those of the source. Cut-off read from the data, not from the text of the source: active = growth inhibition above about 70%; inactive = the rest.

How the values were obtained:
[1] = NCI Yeast Anticancer Drug Screen. Data for the rad50 strain (AID 155);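 note: 0% = growth of vehicle-only cultures of the same strain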; conditions: S. cerevisiae rad50 strain growth inhibition, active compounds read high
Method in brief: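 Inhibition values express reduced yeast growth in compound-treated cultures relative to vehicle-treated controls.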

[2] = NCI Yeast Anticancer Drug Screen. Data for the mec2-1 strain (AID 157); conditions: S. cerevisiae mec2-1 strain, active compounds read high
Method in brief: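 Yeast mec2-1 mutant treated with compound. Readout: growth inhibition vs vehicle controls.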

[3] = NCI Yeast Anticancer Drug Screen. Data for the sgs1 mgt1 strain (AID 161);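 note: 0% = growth of cultures given vehicle only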; conditions: S. cerevisiae sgs1 mgt1 strain, active compounds read high
Method in brief: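 Read-out: growth inhibition vs vehicle controls. Cells: mutant yeast strain deficient in DNA damage repair.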

[4] = NCI Yeast Anticancer Drug Screen. Data for the cln2 rad14 strain (AID 165);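 note: 0% = growth equal to vehicle treated cultures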; conditions: S. cerevisiae cln2 rad14 strain, active compounds read high
Method in brief: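 cln2 rad14 yeast strain; compound exposure; growth inhibition read vs vehicle controls.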

[5] = NCI Yeast Anticancer Drug Screen. Data for the bub3 strain (AID 167); conditions: S. cerevisiae bub3 mutant strain, active compounds read high
Method in brief: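 Steps: expose the mutant yeast strain to compound; grow alongside vehicle-treated cultures; measure growth; express inhibition against the vehicle cultures.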

[6] = NCI Yeast Anticancer Drug Screen. Data for the mlh1 rad18 strain (AID 175); conditions: S. cerevisiae mlh1 rad18 strain growth inhibition, active compounds read high
Method in brief: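 Yeast w/ defined DNA-repair lesions; compound exposure; growth vs vehicle controls → % inhibition.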

[7] = at 5.0 µM (retest, dose inferred, filed as 0.5)
[8] = at 50.0 µM (retest, dose inferred, filed as 5.0)

| SMILES | growth inhibition [1, 7] | growth inhibition [1, 8] | growth inhibition ([1]; at 50.0 µM) | growth inhibition [2, 7] | growth inhibition [2, 8] | growth inhibition ([2]; at 50.0 µM) | growth inhibition [3, 7] | growth inhibition [3, 8] | growth inhibition ([3]; at 50.0 µM) | growth inhibition [4, 7] | growth inhibition [4, 8] | growth inhibition ([4]; at 50.0 µM) | growth inhibition [5, 7] | growth inhibition [5, 8] | growth inhibition ([5]; at 50.0 µM) | growth inhibition [6, 7] | growth inhibition [6, 8] | growth inhibition ([6]; at 50.0 µM) |
| --- | --- | --- | --- | --- | --- | --- | --- | --- | --- | --- | --- | --- | --- | --- | --- | --- | --- | --- |
| COP(=O)(OC)OCC1OC(n2cnc3c(N)ncnc32)C(O)C1O (configuration not stated) | -2% | -2% | 96.5% (active) | 2% | 2% | 95.9% (active) | 0% | -2% | 94.5% (active) | 4% | 4% | 89.7% (active) | -1% | -4% | 96.2% (active) | -3% | -5% | 97.3% (active) |
| C=C(CSCCCCCCCCCCCC)C(=O)O | 98% (active) | 97% (active) | 98.5% (active) | 99% (active) | 98% (active) | 98.9% (active) | 98% (active) | 97% (active) | 98.5% (active) | 98% (active) | 96% (active) | 94.3% (active) | 98% (active) | 96% (active) | 99.3% (active) | 99% (active) | 97% (active) | 96.7% (active) |
| COc1ccc(C2C3CCCC(C(c4ccc(OC)cc4)N2C)C32NC(=O)NC2=O)cc1 (configuration not stated) | 63% | 98% (active) | 97.2% (active) | 25% | 98% (active) | 98% (active) | 23% | 98% (active) | 97.8% (active) | 2% | 97% (active) | 97.2% (active) | 3% | 97% (active) | 97.8% (active) | 29% | 95% (active) | 97.6% (active) |
| CC(=O)Oc1c2c(c(C)c3ccccc13)C(=O)c1cccnc1C2=O | 6% | 4% | 98.4% (active) | 6% | 5% | 98.8% (active) | 5% | 6% | 98.7% (active) | 10% | 0% | 97.8% (active) | 4% | -1% | 98.2% (active) | 3% | 2% | 98.6% (active) |
| C(/Cc1ccc2c(c1)OCO2)=N\NC1=NCCCCN1 | -3% | -18% | 15.7% | -3% | -5% | -7.25% | -2% | -15% | -16.2% | 0% | -17% | 28.8% | -1% | -20% | 3.2% | 0% | -18% | -6.5% |
| Nc1ccc(Oc2ccccc2)cc1 | 2% | 38% | 67.5% | -3% | 7% | 33.9% | -9% | 37% | 75.6% (active) | -1% | 1% | 1.2% | 0% | -18% | 25.4% | -3% | 28% | 54.8% |
| CCCCC(CCCC)=NNC(=S)SC | 4% | 85% (active) | 83.9% (active) | 5% | 62% | 45.1% | 3% | 79% (active) | 66% | -3% | 17% | -27.6% | 2% | 80% (active) | 74.1% (active) | -3% | 87% (active) | 56.9% |
| CC1CC(OC(=O)Nc2ccccc2)CC(C)(C)C1 (configuration not stated) | -33% | 76% (active) | 78.8% (active) | 9% | 74% (active) | 80.6% (active) | -6% | 87% (active) | 91.5% (active) | 4% | 81% (active) | 66.8% | 10% | 83% (active) | 90.3% (active) | 4% | 87% (active) | 85.6% (active) |
| NCCC1=CCCCC1 | 1% | 95% (active) | 88.2% (active) | 5% | 97% (active) | 90.5% (active) | 2% | 98% (active) | 88.3% (active) | -7% | 96% (active) | 35.6% | -4% | 96% (active) | 65% | -2% | 97% (active) | 90% (active) |
